# Test results from PubChem BioAssay.
# “And” between values parts separate entries of the source, which are not always exact repeats. Equal values may be shown once. Results filed as inconclusive are left out. The source made the active and inactive calls.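 How the source made its calls, unless noted: active means normalized viability below 100% at a tested concentration; inactive means the rest.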
# Key:
# [1] = growth inhibition of DIPG glioma cells, dose response, cell-based, SU-DIPG-XIII, MIPE4.0, CellTiter-Glo, qHTS (AID 1347061; cut-off not given, nearly all actives have AC50 up to about 37 µM;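 further: cells exposed to compound for 48 hours before readout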); settings: SU-DIPG-XIII viability, CellTiter-Glo ATP luminescence
# [2] = SU-DIPG-VI glioma cell viability, MIPE4.0 library, CellTiter-Glo luminescence, qHTS (AID 1347066; cut-off not given, nearly all actives have AC50 up to about 30 µM;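 further: cells exposed to compound for 48 hours before readout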); settings: CellTiter-Glo ATP luminescence
# [3] = growth inhibition of DIPG glioma cells, dose response, cell-based, SU-DIPG-IV, MIPE4.0, CellTiter-Glo, qHTS (AID 1347063; cut-off not given, nearly all actives have AC50 up to about 30 µM;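 further: compound exposure lasted 48 hours before the viability readout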); settings: SU-DIPG-IV viability, CellTiter-Glo ATP luminescence
# [4] = viability loss in pontine glioma line – cell-based, SU-DIPG-XXV, MIPE5.0, CellTiter-Glo, qHTS, dose response (AID 1347065; cut-off not given, nearly all actives have AC50 up to about 26 µM;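 further: cells exposed to compound for 48 hours before ATP readout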); settings: CellTiter-Glo ATP luminescence
# [5] = SU-DIPG-XXV glioma cell viability, MIPE5.0 library, qHTS (AID 1347068; cut-off not given, nearly all actives have IC50 up to about 30 µM)
# [6] = JHH-DIPG-1 glioma cell viability, MIPE5.0 library, CellTiter-Glo luminescence, qHTS (AID 1347067; cut-off not given, nearly all actives have AC50 up to about 26 µM;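 further: cells exposed to compound for 48 hours before readout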); settings: JHH-DIPG-1 glioma viability, CellTiter-Glo ATP luminescence
# [7] = modifiers of HSF1 nuclear foci, imaging, Selleck Cancer Library (AID 1347162; in the data active means plate-normalised HSF1 focus index below about 0.46); settings: human cells, at 10 µM; SSMD: measured here: HSF1 foci SSMD mean; cell count: measured here: cell number; plate-normalised HSF1 focus index: stronger effect = lower value
# [8] = ovarian cancer cell viability with rucaparib, profiling panel, oncology-focused library, rucaparib conditional (AID 1508598); settings: patient-derived ovarian cancer cells, CellTiter-Glo viability, 144 h, stronger effect = lower value
# [9] = growth inhibition of DIPG glioma cells, dose response, cell-based, JHH-DIPG-1, MIPE4.0, CellTiter-Glo, qHTS (AID 1347062; cut-off not given, nearly all actives have AC50 up to about 27 µM); settings: JHH-DIPG-1 viability, CellTiter-Glo ATP luminescence
# [10] = sensitizers of A549 cells to miR-34 induction, primary screen, imaging, A549 dox-inducible miR-34, nuclei and caspase counts (AID 1347080;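 active means compounds whose cell count with miR-34 switched on is under 0.7 times the count with it off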); settings: A549 miR-34 inducible, Hoechst nuclei count, 48 h
# [11] = survival rescue of mitochondrial mutant cells in low glucose, primary screen, MELAS cybrids, Rieske KO mouse fibroblasts, CellTiter-Glo (AID 1508586;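 active means mean z-score across replicates of 1.96 or higher in either the MELAS or the Rieske mutant cell line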;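 further: z relative to plate mean and SD of compound and empty wells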)
compound,measurement,setting,value
C[C@@H](O)[C@H]1C(=O)N2C(C(=O)OCOC(=O)C(C)(C)C)=C(SC3CN(C4=NCCS4)C3)[C@H](C)[C@H]12,outcome,[1],inactive
same,outcome,[2],inactive
CCOC(=O)C1=C(C)NC2=C(C(=O)CC(C)(C)C2)C1c1ccc(-c2ccccc2)cc1 (centres undefined),outcome,[1],inactive
same,AC50,[3],14.8 µM (active)
same,AC50,[4],23.5 µM (active)
same,outcome,[5],inactive
Cc1ccc2c(c1)c1c(n2CCc2ccc(C)nc2)CCN(C)C1,outcome,[1],inactive
same,outcome,[3],inactive
same,outcome,[2],inactive
C[C@@H](NCc1cc2ccccc2[nH]1)c1cccc2ccccc12,outcome,[1],inactive
same,outcome,[3],inactive
same,AC50,[4],26.3 µM (active)
same,outcome,[2],inactive
same,AC50,[6],14.8 µM (active)
C[C@H](NC(=O)Cc1cc(F)cc(F)c1)C(=O)N[C@@H]1C(=O)N(C)c2ccccc2-c2ccccc21,AC50,[1],18.7 µM (active)
same,outcome,[4],inactive
same,outcome,[2],inactive
same,outcome,[6],inactive
same,outcome,[5],inactive
same,SSMD,[7],-0.743
same,cell count,[7],5760
same,plate-normalised HSF1 focus index,[7],0.981 (inactive)
same,viability,"[8]; at 0.000305 µM, OCI-C5x cells, with rucaparib 10 µM, 100% = cells with rucaparib alone",117% (inactive)
same,viability,"[8]; at 0.000305 µM, OCI-C5x cells, without rucaparib",120% (inactive)
same,viability,"[8]; at 0.000305 µM, OCI-P5x cells, with rucaparib 20 µM, 100% = cells with rucaparib alone",94.9% (active)
same,viability,"[8]; at 0.000305 µM, OCI-P5x cells, without rucaparib",97.1% (active)
same,viability,"[8]; at 0.00122 µM, OCI-C5x cells, with rucaparib 10 µM, 100% = cells with rucaparib alone",121% (inactive)
same,viability,"[8]; at 0.00122 µM, OCI-C5x cells, without rucaparib",124% (inactive)
same,viability,"[8]; at 0.00122 µM, OCI-P5x cells, with rucaparib 20 µM, 100% = cells with rucaparib alone",93.1% (active)
same,viability,"[8]; at 0.00122 µM, OCI-P5x cells, without rucaparib",102% (inactive)
same,viability,"[8]; at 0.00488 µM, OCI-C5x cells, with rucaparib 10 µM, 100% = cells with rucaparib alone",118% (inactive)
same,viability,"[8]; at 0.00488 µM, OCI-C5x cells, without rucaparib",127% (inactive)
same,viability,"[8]; at 0.00488 µM, OCI-P5x cells, with rucaparib 20 µM, 100% = cells with rucaparib alone",90.9% (active)
same,viability,"[8]; at 0.00488 µM, OCI-P5x cells, without rucaparib",102% (inactive)
same,viability,"[8]; at 0.0195 µM, OCI-C5x cells, with rucaparib 10 µM, 100% = cells with rucaparib alone",122% (inactive)
same,viability,"[8]; at 0.0195 µM, OCI-C5x cells, without rucaparib",129% (inactive)
same,viability,"[8]; at 0.0195 µM, OCI-P5x cells, with rucaparib 20 µM, 100% = cells with rucaparib alone",101% (inactive)
same,viability,"[8]; at 0.0195 µM, OCI-P5x cells, without rucaparib",97.6% (active)
same,viability,"[8]; at 0.0781 µM, OCI-C5x cells, with rucaparib 10 µM, 100% = cells with rucaparib alone",122% (inactive)
same,viability,"[8]; at 0.0781 µM, OCI-C5x cells, without rucaparib",132% (inactive)
same,viability,"[8]; at 0.0781 µM, OCI-P5x cells, with rucaparib 20 µM, 100% = cells with rucaparib alone",96.3% (active)
same,viability,"[8]; at 0.0781 µM, OCI-P5x cells, without rucaparib",104% (inactive)
same,viability,"[8]; at 0.313 µM, OCI-C5x cells, with rucaparib 10 µM, 100% = cells with rucaparib alone",131% (inactive)
same,viability,"[8]; at 0.313 µM, OCI-C5x cells, without rucaparib",145% (inactive)
same,viability,"[8]; at 0.313 µM, OCI-P5x cells, with rucaparib 20 µM, 100% = cells with rucaparib alone",90.1% (active)
same,viability,"[8]; at 0.313 µM, OCI-P5x cells, without rucaparib",99.7% (active)
same,viability,"[8]; at 1.25 µM, OCI-C5x cells, with rucaparib 10 µM, 100% = cells with rucaparib alone",142% (inactive)
same,viability,"[8]; at 1.25 µM, OCI-C5x cells, without rucaparib",144% (inactive)
same,viability,"[8]; at 1.25 µM, OCI-P5x cells, with rucaparib 20 µM, 100% = cells with rucaparib alone",97.9% (active)
same,viability,"[8]; at 1.25 µM, OCI-P5x cells, without rucaparib",99% (active)
same,viability,"[8]; at 5 µM, OCI-C5x cells, with rucaparib 10 µM, 100% = cells with rucaparib alone",146% (inactive)
same,viability,"[8]; at 5 µM, OCI-C5x cells, without rucaparib",141% (inactive)
same,viability,"[8]; at 5 µM, OCI-P5x cells, with rucaparib 20 µM, 100% = cells with rucaparib alone",87.4% (active)
same,viability,"[8]; at 5 µM, OCI-P5x cells, without rucaparib",90.3% (active)
CCOc1ccccc1OCCNC(C)Cc1ccc(OC)c(S(N)(=O)=O)c1 (centres undefined),outcome,[1],inactive
same,outcome,[3],inactive
same,outcome,[2],inactive
O=c1c2ccccc2nc2n1CCc1c-2[nH]c2ccccc12,outcome,[1],inactive
same,outcome,[9],inactive
same,outcome,[2],inactive
same,fold change,"[10]; stronger effect = lower value, cell number ratio, induced over uninduced",0.916 (inactive) and 0.956 (inactive)
same,fold change,[10]; measured here: relative caspase fold change +Dox/-Dox,0.977 and 0.922
same,cell count,"[10]; measured here: total cells with miR-34 induction, stronger effect = lower value",6410 and 7870
same,cell count,[10]; measured here: total cells without miR-34 induction,6990 and 8230
same,z-score,"[11]; MELAS cybrid survival, CellTiter-Glo 48 h, stronger effect = higher value",-0.312 (inactive)
same,z-score,"[11]; Rieske KO mouse fibroblast survival, CellTiter-Glo 72 h",0.166
COc1cc2ncnc(Nc3cc(Br)c(O)c(Br)c3)c2cc1OC,outcome,[1],inactive
same,AC50,[3],2.35 µM (active)
same,outcome,[2],inactive
CC[C@]1(O)C[C@@H]2CN(CCc3c([nH]c4ccccc34)[C@@](C(=O)OC)(c3cc4c(cc3OC)N(C=O)[C@@H]3C45CCN4CC=C[C@](CC)([C@H]45)[C@@H](OC(C)=O)[C@]3(O)C(=O)OC)C2)C1 (some centres undefined),outcome,[1],inactive
same,outcome,[3],inactive
same,SSMD,[7],2.03
same,cell count,[7],6870
same,plate-normalised HSF1 focus index,[7],1.12 (inactive)
